High-throughput results: PubChem, several laboratories
Compounds with a hit are over-represented: about 2.8% of the library has one in this group of screens.
MRP reversal = reverses drug resistance mediated by MRP; H69AR cells + 2 uM doxorubicin, CellTiter-Glo, 72 h; differential viability (reversal), % at 10 µM; 85,000 tested, 0.04% active; AID 602;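 active = viability drop by adding the cancer drug above about 55%, with treated viability meeting a 40% cutoff, limit read from the data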;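 note: viability without doxorubicin minus viability with 2 µM doxorubicin for each compound; larger differential means the compound sensitizes cells more to doxorubicin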
MRP1 act = MRP-1 activation | 140,000 tested, 0.61% active | H69AR cells + doxorubicin, viability rescue, CellTiter-Glo | viability increase, % at 10 µM;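 active = viability gain under doxorubicin at or above a set limit, the compound median plus 3 SD, cut at about 4.7% in these data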;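 note: MRP-1 overexpressing cells given doxorubicin 25 µM after compound pretreatment; 18-22 h compound pretreatment then 72 h with doxorubicin before readout; 0% = doxorubicin-only wells and 100% = vehicle-treated cells without doxorubicin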
ERa coact pot = enhances coactivator binding to human estrogen receptor alpha; P03372; TR-FRET ERalpha-LBD/SRC-Cy5 coactivator binding, 2 h; 100 = basal binding, no effect; coactivator binding (% of control), % at 25.6 µM; 86,000 tested, 1.3% active; AID 639; in the data active = activity above about 200%;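 note: binding measured in presence of low estradiol as agonist stimulus; 0% = peptide alone without receptor and 100% = receptor with peptide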
ERb SRC1 inh = ER-beta (human) coactivator binding inhibition; Q92731; TR-FRET ER-beta LBD / SRC1-Cy5 peptide binding; receptor agonist-loaded with 1 µM estradiol; inhibition, % at 25.6 µM; 86,000 tested, 1.3% active; AID 633;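 active = compounds whose percent inhibition of the receptor-coactivator binding signal exceeds about 50% in the single-dose screen, limit read from the data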;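 note: 0% = receptor plus peptide wells without compound and 100% = peptide-only wells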
ERa coact inh = ER-alpha (human) coactivator binding inhibition; 86,000 tested, 1.7% active; AID 629; inhibition, % at 25.6 µM; TR-FRET ER-alpha LBD / SRC-1 peptide, estradiol-bound; P03372; in the data active = inhibition above about 50%;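 note: 0% = receptor plus peptide control and 100% = peptide only without receptor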
Smad3 FoxH1 inh = blocks human Smad3 binding to FoxH1 peptide; P84022; TR-FRET Smad3/Dy647-FoxH1 peptide binding, europium anti-His; inhibition, % at 25 µM; 88,000 tested, 0.29% active;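 active = compounds that reduce the energy-transfer binding signal between the protein and its labelled peptide by more than half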;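 note: 0% = Smad3 plus labelled peptide maximal FRET and 100% = peptide-only background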
Target sequence (P84022 whole entry, looked up): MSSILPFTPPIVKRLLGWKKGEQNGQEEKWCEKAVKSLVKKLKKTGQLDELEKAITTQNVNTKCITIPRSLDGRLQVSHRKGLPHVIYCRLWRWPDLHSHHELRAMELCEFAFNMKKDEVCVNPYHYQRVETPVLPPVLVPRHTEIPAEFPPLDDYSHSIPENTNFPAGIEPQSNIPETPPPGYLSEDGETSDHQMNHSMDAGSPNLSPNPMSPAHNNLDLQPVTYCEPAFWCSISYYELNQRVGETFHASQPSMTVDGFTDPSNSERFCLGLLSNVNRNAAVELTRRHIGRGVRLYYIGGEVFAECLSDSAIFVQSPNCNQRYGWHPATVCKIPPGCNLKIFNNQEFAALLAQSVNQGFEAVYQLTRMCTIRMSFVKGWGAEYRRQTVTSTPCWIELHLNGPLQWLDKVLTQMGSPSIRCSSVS
The depositor's hits bear a star; . = no result given; [ ] = dose if it differs, or a comment.

SMILES | MRP reversal | MRP1 act | ERa coact pot | ERb SRC1 inh | ERa coact inh | Smad3 FoxH1 inh
CCc1cc(C(=O)Cc2cnn(-c3ccccc3)c2)c(O)cc1O | -3 | -3 | 79 | -3 | -9 | -5
Cc1nn(-c2ccc(F)cc2)c2nc(N)c(C#N)c(-c3cccs3)c12 | 1 | -2 | 243*[fluorescence artefact?] | 34 | 19 | -4
Cc1cc(NC(=O)CN2C(=O)S/C(=C\c3ccccc3)C2=O)no1 | . | 5.1* | . | . | . | .
Nc1ccc2oc(-c3ccc4nc[nH]c4c3)nc2c1 | -11 | -2 | 33 | 30 | 77*[fluorescence artefact?] | 15
CC1CN(c2nc3c(c(=O)n(Cc4ccc(Cl)c(Cl)c4)c(=O)n3C)n2C)CC(C)O1 (stereo not given) | 15 | -3 | 92 | 2 | -8 | 0
COc1cc(NS(=O)(=O)c2ccc(N/C=C(\C#N)c3nc4cc(Cl)ccc4o3)cc2)nc(OC)n1 | . | 4.9* | . | . | . | .
Cc1cc(NC(=O)c2cc(-c3ccccc3)on2)n(-c2ccccc2)n1 | 3 | -1 | 529*[fluorescence artefact?] | 11 | -10 | 3
CN(C)Cc1ccc(C(C)(C)C)cc1-c1cc(C(C)(C)C)ccc1CN(C)C | . | . | . | . | . | -1
Cn1c(SCC(=O)N2CCOCC2)nc2cccnc21 | 3 | 0 | 435*[fluorescence artefact?] | 22 | 19 | -4
N#CCSc1n[nH]c2nc3c(c(=O)n12)C1(CCCC1)Cc1ccccc1-3 | 16 | 5.0* | 71 | 6 | 15 | 0
Cc1ccc(C)c(/C(=N/N=C(N)N)C2CC2)c1 | . | . | . | . | . | -3
Cc1noc(C)c1C(=O)N1CCN(C(=O)c2sc3cc(Cl)ccc3c2Cl)CC1 | 9 | -1 | 111 | 69*[fluorescence artefact?] | -4 | 8
CCc1ccccc1NS(=O)(=O)c1ccc2[nH]cc(C(=O)NCC3CCCO3)c(=O)c2c1 (stereo not given) | -4 | -3 | 22 | 31 | 65* | 5
CN(C)Cc1cc(C(C)(C)C)cc(CNC2CCCCC2)c1O | . | . | . | . | . | 17
Cc1cccc(N2CCN(C(=O)Cc3ccc(Br)cc3)CC2)c1C | 3 | 7.9* | 95 | -1 | 12 | 18
CCOc1ccc(C(=O)NCCn2cc(SCC(=O)Nc3cc(C)on3)c3ccccc32)cc1 | -27 | -2 | 155 | 0 | 12 | 1
CCOC(=O)c1nnc(-c2ccccc2)nc1Oc1ccccc1Cl | . | 5.2* | . | . | . | .
Cn1c(=O)c2c(nc(N3CCCCCC3)n2Cc2cccc3ccccc23)n(C)c1=O | 64* | -6 | 91 | -6 | 0 | -9
CCOC(=O)c1csc(NC(=O)CSc2nnnn2-c2cccc(OC)c2)n1 | 1 | -1 | 143 | -7 | 4 | 11
CCOc1ccccc1N(CC(=O)O)S(=O)(=O)c1ccccc1 | -5 | 4.8* | 118 | -2 | -4 | -9
COCCCn1c2nc3ccccc3nc2c2c(=O)n(Cc3cccs3)cnc21 | -8 | -1 | 98 | -10 | -5 | 28
COc1ccc2c(c1)-c1ccccc1S(=O)(=O)N2C(C)=O | -6 | -1 | 25 | 63*[fluorescence artefact?] | 87*[fluorescence artefact?] | 1
N#C/C(=C(/O)CSc1nnc(Cc2cccs2)n1C1CCCCC1)c1nc2ccccc2[nH]1 | -15 | -2 | 58 | -3 | 77*[fluorescence artefact?] | 7
COc1ccc(OC)c(CN(CCCN2CCOCC2)S(=O)(=O)c2ccc(NC(C)=O)cc2)c1 | -2 | -3 | 123 | -4 | 99*[fluorescence artefact?] | 10
Cc1ccc(OCCn2c(C)c(/C=N/n3cnnc3)c3ccccc32)cc1 | . | -4 | . | . | . | .
SMILES | MRP reversal | MRP1 act | ERa coact pot | ERb SRC1 inh | ERa coact inh | Smad3 FoxH1 inh
O=C(O)c1ccc(N/N=C/c2ccc(F)c(F)c2)cc1 | . | 7.3* | . | . | . | .
Cc1ccc(C)c2sc(NC(=O)c3ccc(N4CCCCC4)c([N+](=O)[O-])c3)nc12 | . | 6.7* | . | . | . | .
CCN(CC)C(=O)CN(C#N)c1nc(OC)nc(N(C)C)n1 | -3 | -1 | 107 | -10 | -13 | 4
CC1CCCCC12NC(=O)N(CC(=O)c1ccc[nH]1)C2=O (stereo not given) | 12 | 0 | 59 | 25 | 16 | 10
C=CCNc1oc(-c2ccc(OCC)cc2)nc1C#N | 20 | -2 | 117 | -5 | -11 | -2
CCOC(=O)c1c(C)[nH]c(C)c1C(=O)CSc1nnc(-c2cc(OC)c(OC)c(OC)c2)o1 | 7 | -3 | 313* | -3 | -42 | -7
O=C(N/N=C/c1ccc2c(c1)OCO2)C(O)c1ccccc1 (stereo not given) | . | -2 | . | . | . | .
Fc1cccc2sc(Nc3nnc(-c4ccccc4)o3)nc12 | -12 | -3 | 92 | 7 | 17 | 14
O=C(Cc1ccc(Cl)cc1)Nc1ccc(N2CCN(C(=O)c3ccco3)CC2)cc1 | -3 | 0 | 128 | 32 | 67*[fluorescence artefact?] | 3
CCOC(=O)c1cnc2cc(-c3ccc(C)cc3)nn2c1-c1ccccc1 | -1 | 0 | 247*[fluorescence artefact?] | 46 | 13 | -3
CN(Cc1ccccc1)S(=O)(=O)c1ccc(S(=O)(=O)N2CCN(CCC#N)CC2)cc1 | -10 | . | 110 | -8 | 0 | 4
Cc1cc(N2CCN(C(=O)c3ccco3)CC2)n2nc(C)c(-c3ccc(Cl)cc3)c2n1 | -7 | . | 282* | 55*[fluorescence artefact?] | 55*[fluorescence artefact?] | -4
Cc1c(C(=O)Nc2nnc(C(F)(F)F)s2)oc2ccccc12 | -20 | 8.9* | 135 | -1 | -1 | 1
O=c1[nH]c(=S)c2[nH]c(=O)n(-c3ccccc3)c2[nH]1 | . | . | . | . | . | 40
C=C(C)CNCCN | . | . | . | . | . | -12
Oc1ccccc1-c1nc(N2CCCC2)c2ccccc2n1 | 4 | -1 | 217*[fluorescence artefact?] | 56*[fluorescence artefact?] | 56*[fluorescence artefact?] | 55*[fluorescence artefact?]
COc1cc(CNc2ccc(CNc3ncn[nH]3)cc2)ccc1OCc1ccccc1 | . | 1 | . | . | . | .
O=c1c2cc(N3CCOCC3)ccc2[nH]c(=S)n1Cc1ccc(Cl)cc1 | 18 | -2 | 118 | 11 | 13 | 2
COc1cc(NC(=O)c2cccs2)c(OC)cc1NC(=O)c1ccco1 | . | -2 | . | . | . | .
CN(C)C(=O)Cn1c(SCC(=O)N2CCCc3ccccc32)nc2ccccc21 | -10 | -4 | 829*[fluorescence artefact?] | -14 | 21 | -8
O=C(CCN1CCCCC1)c1csc2ccccc12 | . | . | . | . | . | 5
O=C(CC(c1ccccc1)c1ccccc1)OCn1nnc2ccccc2c1=O | . | 1 | . | . | . | .
CC(=O)c1cccc(NC(=O)COC(=O)COc2c(Cl)cc(Cl)c3ccc(C)nc23)c1 | . | 0 | . | . | . | .
C/C(=N\NC(=O)c1cccc(S(=O)(=O)Nc2cccc(Cl)c2)c1)c1cccs1 | . | 5.6* | . | . | . | .
CCOC(=O)c1c(OCC)[nH]c2c1cc(O)c1ccccc12 | -3 | 1 | 68 | 99*[fluorescence artefact?] | 97*[fluorescence artefact?] | 3
SMILES | MRP reversal | MRP1 act | ERa coact pot | ERb SRC1 inh | ERa coact inh | Smad3 FoxH1 inh
C=CCn1c(SCc2csc(C)n2)nc2sc3c(c2c1=O)CCCCC3 | 3 | 0 | 96 | 6 | -2 | 4
Cc1ccc(C)n1-c1ccc(C(=O)O)cc1 | -3 | 0 | 19 | 46 | 54*[fluorescence artefact?] | 29
CCNc1ccc2noc3c2c1C(=O)c1ccccc1-3 | -8 | -8 | 177 | 5 | -2 | 4
O=C(CS(=O)(=O)c1cn(Cc2ccccc2Cl)c2ccccc12)N1CCOCC1 | 2 | -2 | 90 | 1 | -3 | -13
Cc1ccc(C2CC(C(F)(F)F)n3nc(C(=O)NCc4c(C)nn(C)c4C)c(Cl)c3N2)cc1 (stereo not given) | . | 6.4* | . | . | . | .
CC(C)NC(=O)CSc1nc2ccccc2n1CC(=O)N1CCc2ccccc21 | 0 | -1 | 100 | 7 | 31 | -23
